The values below come from PubChem BioAssay (Tox21).

SMILES strings stand for the structures. Results filed as inconclusive are left out. The source made the active and inactive calls. Unless noted, calls come from the whole dose curve; as a rule, active = well fitted curve in the direction sought with a large enough effect in the repeat runs; inconclusive = weak or mixed curves; inactive = no such curve, though single readings can be large; an effect the other way counts as inactive or inconclusive.

Experiment [1] can be described thus: qHTS assay to identify aromatase inhibitors - cell viability counter screen (AID 743084).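 Note: cells stimulated with testosterone during compound exposure; nearly all actives have a fitted effect of over 55% in size.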 Note: potency is the fitted concentration of half-maximal effect.
Experiment [2] deals with Aryl hydrocarbon receptor (Homo sapiens) (UniProt P35869). Briefly: qHTS assay to identify small molecule that activate the aryl hydrocarbon receptor (AhR) signaling pathway (AID 743085).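 Note: HG2L7.5c1 human HepG2 liver cells with stably integrated DRE-driven firefly reporter; series mostly up to about 70 µM; nearly all actives have a fitted effect of over 15% in size.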 The procedure, abridged: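 Luminescence read-out: ONE-Glo reagent, 30 min at room temperature, in HG2L7.5c1 HepG2 reporter cells treated 24 h at 37C. Viability was measured beforehand by CellTiter-Fluor fluorescence after 30 min at 37C.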
Aryl hydrocarbon receptor (Homo sapiens), sequence (P35869 whole entry, looked up): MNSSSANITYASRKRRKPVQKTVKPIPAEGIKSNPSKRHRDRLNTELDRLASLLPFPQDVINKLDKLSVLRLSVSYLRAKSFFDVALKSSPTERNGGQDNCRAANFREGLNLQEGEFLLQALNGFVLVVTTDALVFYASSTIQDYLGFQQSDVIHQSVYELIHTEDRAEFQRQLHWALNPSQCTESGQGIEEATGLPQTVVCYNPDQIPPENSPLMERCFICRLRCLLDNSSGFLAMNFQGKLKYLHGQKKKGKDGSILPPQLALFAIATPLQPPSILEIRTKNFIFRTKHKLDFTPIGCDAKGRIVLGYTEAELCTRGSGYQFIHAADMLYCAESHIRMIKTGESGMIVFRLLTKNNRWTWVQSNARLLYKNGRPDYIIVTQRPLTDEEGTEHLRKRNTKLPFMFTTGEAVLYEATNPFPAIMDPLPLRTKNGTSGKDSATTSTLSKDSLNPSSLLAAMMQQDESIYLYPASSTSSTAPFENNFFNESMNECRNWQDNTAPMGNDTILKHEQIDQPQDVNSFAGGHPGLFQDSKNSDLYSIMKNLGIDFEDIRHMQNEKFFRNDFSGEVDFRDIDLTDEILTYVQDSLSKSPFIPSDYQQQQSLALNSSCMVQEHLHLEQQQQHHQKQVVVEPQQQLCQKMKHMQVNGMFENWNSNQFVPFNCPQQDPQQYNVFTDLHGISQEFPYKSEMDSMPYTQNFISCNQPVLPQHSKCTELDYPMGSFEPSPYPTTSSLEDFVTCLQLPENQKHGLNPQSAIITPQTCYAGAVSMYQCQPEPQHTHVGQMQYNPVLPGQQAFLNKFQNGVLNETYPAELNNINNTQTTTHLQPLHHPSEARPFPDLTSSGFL
(In general: In qHTS, concentration-response curves come from the screen itself.)

The target of experiment [3] is Peroxisome proliferator-activated receptor gamma (Homo sapiens) (UniProt P37231). Nature of the experiment: qHTS assay to identify small molecule antagonists of the peroxisome proliferator-activated receptor gamma (PPARg) signaling pathway (AID 743191; calls by dose curve; note: series mostly up to about 63 µM; nearly all actives have a fitted effect of over 30% in size). A digest of the protocol:
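GeneBLAzer PPARg UAS-bla HEK293H cells, 5 h post-plating, exposed to compounds 17 h at 37C. LiveBLAzer B/G FRET substrate added for 1 h at room temperature; beta-lactamase reporter read by fluorescence intensity.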

Experiment [4] in a line: qHTS assay to identify small molecule antagonists of the peroxisome proliferator-activated receptor gamma (PPARg) signaling pathway - cell viability counter screen (AID 743194). Note: nearly all actives have a fitted effect of over 55% in size. Note: potency is the fitted concentration of half-maximal effect. The note with it: Potency: co-treated with 50 nM rosiglitazone. A digest of the protocol: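 Cytotoxicity counter screen in PPARg-bla HEK293H cells, same wells as reporter assay. Compounds plus 50 nM rosiglitazone (final) for 17 h at 37 C, then viability read by CellTiter-Glo luminescence.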

The nature of experiment [5]: qHTS assay for small molecule activators of the heat shock response signaling pathway (AID 743210; active = well fitted activation curve with a large enough effect in the signal ratio in the repeat runs, with a control signal flat, not every such curve was filed as active; the % refers to the signal ratio; note: series mostly up to about 63 µM). A digest of the protocol: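 Beta-lactamase reporter read-out: FRET substrate fluorescence after 2.5 h at RT, following 5 h compound treatment at 37 C of HeLa cells carrying HSE-driven bla reporter; quantitative HTS format.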
The nature of experiment [6]: qHTS assay to identify small molecule agonists of the peroxisome proliferator-activated receptor delta (PPARd) signaling pathway - cell viability counter screen (AID 743211). Note: nearly all actives have a fitted effect of over 55% in size. Note: potency is the fitted concentration of half-maximal effect. A digest of the protocol: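 Read-out: CellTiter-Glo luminescence, 30 min RT, measured in the same wells as the beta-lactamase reporter. Cells: GeneBLAzer PPAR delta UAS-bla HEK293H, 3000 cells/well, compound exposure 17 h at 37C.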

A short description of experiment [7]: qHTS assay to identify small molecule antagonists of the peroxisome proliferator-activated receptor delta (PPARd) signaling pathway - cell viability counter screen (AID 743213). Note: nearly all actives have a fitted effect of over 50% in size. Note: potency is the fitted concentration of half-maximal effect. The procedure, abridged: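 PPARd-bla HEK293H cells (3000/well) got compound plus 300 nM L165041 agonist for 17 h at 37 C. Viability in the same wells came from CellTiter-Glo luminescence after 30 min at room temperature.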

Experiment [8] deals with Peroxisome proliferator-activated receptor delta (Homo sapiens) (UniProt Q03181). Nature of the experiment: qHTS assay to identify small molecule antagonists of the peroxisome proliferator-activated receptor delta (PPARd) signaling pathway (AID 743215; active = well fitted inhibition curve with a large enough effect in the signal ratio in the repeat runs, not every such curve was filed as active; the % refers to the signal ratio;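 note: cells stimulated with agonist L165041 at 300 nM final during compound exposure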; note: potency is the fitted concentration of half-maximal effect). A digest of the protocol:
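Agonist L165041 (300 nM final) added with compound to PPARd-bla HEK293H UAS-bla reporter cells; 17 h incubation at 37 C. Read-out: LiveBLAzer FRET substrate, 2 h at room temperature, fluorescence intensity.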

The target in experiment [9] is Bile acid receptor (Homo sapiens) (UniProt Q96RI1). Briefly: qHTS assay to identify small molecule antagonists of the farnesoid-X-receptor (FXR) signaling pathway (AID 743217; active = well fitted inhibition curve with a large enough effect in the signal ratio in the repeat runs, not every such curve was filed as active; the % refers to the signal ratio). A digest of the protocol: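 Antagonist mode: chenodeoxycholic acid at 50 uM final stimulates a UAS-driven beta-lactamase reporter in HEK 293T FXR-bla cells during 16 h, 37C compound exposure. Read-out is FRET substrate fluorescence after 2 h at room temperature.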
Bile acid receptor (Homo sapiens), sequence (Q96RI1 whole entry, looked up): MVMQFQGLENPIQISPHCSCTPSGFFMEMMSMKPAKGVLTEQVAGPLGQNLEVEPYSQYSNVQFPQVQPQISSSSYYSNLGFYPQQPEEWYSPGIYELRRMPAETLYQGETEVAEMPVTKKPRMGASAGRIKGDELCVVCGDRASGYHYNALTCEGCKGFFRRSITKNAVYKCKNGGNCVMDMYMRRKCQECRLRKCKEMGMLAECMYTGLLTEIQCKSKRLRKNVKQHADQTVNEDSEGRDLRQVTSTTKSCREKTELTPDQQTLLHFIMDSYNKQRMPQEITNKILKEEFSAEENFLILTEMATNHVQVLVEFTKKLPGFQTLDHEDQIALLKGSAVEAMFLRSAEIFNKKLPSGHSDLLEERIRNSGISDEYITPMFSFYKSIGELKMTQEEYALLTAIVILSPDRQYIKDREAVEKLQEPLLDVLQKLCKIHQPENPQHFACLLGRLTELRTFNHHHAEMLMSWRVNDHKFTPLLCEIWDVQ

Experiment [10] shares this target. Nature of the experiment: qHTS assay to identify small molecule agonists of the farnesoid-X-receptor (FXR) signaling pathway (AID 743220; active = well fitted activation curve with a large enough effect in the signal ratio in the repeat runs, not every such curve was filed as active; the % refers to the signal ratio). The procedure, abridged: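 FXR-UAS-bla HEK 293T cells carrying a UAS-driven beta-lactamase reporter were plated for 5 h at 37C/5% CO2, then exposed to DMSO-dissolved Tox21 10K compounds for 16 h at 37C. A LiveBLAzer B/G FRET substrate was loaded for 2 h at room temperature before fluorescence reading.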

Experiment [11] is described as follows: qHTS assay to identify small molecule antagonists of the farnesoid-X-receptor (FXR) signaling pathway - cell viability counter screen (AID 743221; active = well fitted cell-killing curve with a large enough effect in the repeat runs, not every such curve was filed as active; note: nearly all actives have a fitted effect of over 50% in size). The procedure, abridged: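 HEK 293T FXR-bla cells, 5 h pre-incubation; compound + CDCA 50 uM final, 16 h, 37 C; beta-lactamase FRET read first, then CellTiter-Glo luminescence, 30 min RT.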
Experiment [12] has as its target Vitamin D3 receptor (Homo sapiens) (UniProt P11473). Briefly: qHTS assay to identify small molecule agonists of the vitamin D receptor (VDR) signaling pathway (AID 743222; calls by dose curve). A digest of the protocol: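 Agonist mode, beta-lactamase reporter: fluorescence from LiveBLAzer B/G FRET substrate (2 h, room temperature) read after 16 h compound treatment at 37 C of VDR-bla cells, which were pre-incubated 4 h after seeding.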

The nature of experiment [13]: qHTS assay to identify small molecule that activate the aryl hydrocarbon receptor (AhR) signaling pathway - cell viability counter screen (AID 743086). Note: nearly all actives have a fitted effect of over 45% in size. Note: potency is the fitted concentration of half-maximal effect. The procedure, abridged:
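HepG2-AhR-luc (HG2L7.5c1) cells, 4000/well, treated 24 h at 37 C with compound; viability measured as CellTiter-Fluor fluorescence after 30 min in the same wells as the luciferase read.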

Experiment [14] deals with Peroxisome proliferator-activated receptor gamma (Homo sapiens) (UniProt P37231). Nature of the experiment: qHTS assay to identify small molecule agonists of the peroxisome proliferator-activated receptor gamma (PPARg) signaling pathway (AID 743094; active = well fitted activation curve with a large enough effect in the signal ratio in the repeat runs, not every such curve was filed as active; the % refers to the signal ratio). The procedure, abridged: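 Agonist activity was taken from a beta-lactamase reporter (FRET substrate, 1 h at room temperature) in HEK293H cells carrying a PPARg UAS-bla construct. Compounds in DMSO were incubated 17 h at 37C after a 5 h cell pre-incubation.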
Peroxisome proliferator-activated receptor gamma (Homo sapiens), sequence (P37231 whole entry, looked up): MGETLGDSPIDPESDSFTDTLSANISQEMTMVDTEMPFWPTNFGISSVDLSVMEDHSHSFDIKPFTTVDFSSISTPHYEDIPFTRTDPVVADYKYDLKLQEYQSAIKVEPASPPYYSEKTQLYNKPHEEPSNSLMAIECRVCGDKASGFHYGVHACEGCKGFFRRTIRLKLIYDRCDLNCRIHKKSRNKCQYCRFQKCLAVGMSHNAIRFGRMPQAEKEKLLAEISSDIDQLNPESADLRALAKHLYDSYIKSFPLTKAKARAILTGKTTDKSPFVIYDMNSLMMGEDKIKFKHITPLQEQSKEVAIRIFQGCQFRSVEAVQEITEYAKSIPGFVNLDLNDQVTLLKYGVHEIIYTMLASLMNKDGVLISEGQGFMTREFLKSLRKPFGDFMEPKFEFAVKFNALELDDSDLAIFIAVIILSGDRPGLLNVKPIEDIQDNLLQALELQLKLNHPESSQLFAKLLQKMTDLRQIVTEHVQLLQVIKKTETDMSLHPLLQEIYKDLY

Experiment [15] is described as follows: qHTS assay for small molecule agonists of the antioxidant response element (ARE) signaling pathway (AID 743202; active = well fitted activation curve with a large enough effect in the signal ratio in the repeat runs, not every such curve was filed as active; the % refers to the signal ratio). A digest of the protocol: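 HepG2 ARE-bla reporter line, 2,000 cells/well; 5 h preincubation 37 C/5% CO2; compound (DMSO) 16 h 37 C; B/G FRET substrate 2 h RT; fluorescence intensity.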
Experiment [16] can be described thus: qHTS assay for small molecule agonists of the antioxidant response element (ARE) signaling pathway - cell viability counter screen (AID 743203; calls by dose curve; note: nearly all actives have a fitted effect of over 55% in size; note: potency is the fitted concentration of half-maximal effect). The procedure, abridged: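 Viability counter screen: CellTiter-Glo luminescence, read after 30 min at room temperature, in ARE-bla HepG2 wells. Compound exposure lasted 16 h at 37C/5% CO2, following a 5 h pre-incubation of the cells after plating.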

Experiment [17] in a line: qHTS assay for small molecule activators of the heat shock response signaling pathway - cell viability counter screen (AID 743209). Note: nearly all actives have a fitted effect of over 50% in size. Note: potency is the fitted concentration of half-maximal effect. The procedure, abridged: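 Cytotoxicity counter screen run in the same wells as the heat-shock bla reporter assay: HeLa HSE-bla cells, 5 h compound exposure at 37 C, viability read by CellTiter-Glo luminescence.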
Experiment [18] has as its target Peroxisome proliferator-activated receptor delta (Homo sapiens) (UniProt Q03181). Briefly: qHTS assay to identify small molecule agonists of the peroxisome proliferator-activated receptor delta (PPARd) signaling pathway (AID 743212; calls by dose curve). A digest of the protocol:
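Read-out: beta-lactamase FRET fluorescence after 2 h room-temperature incubation with LiveBLAzer B/G substrate. Cells were HEK293H carrying a UAS-bla reporter for PPARd, treated at 37 C with DMSO-dissolved compounds.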

A short description of experiment [19]: qHTS assay to identify small molecule agonists of the farnesoid-X-receptor (FXR) signaling pathway - cell viability counter screen (AID 743218). Note: nearly all actives have a fitted effect of over 45% in size. Note: potency is the fitted concentration of half-maximal effect. A digest of the protocol: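 Viability counter screen in the same wells: CellTiter-Glo luminescence, 30 min room-temperature incubation, measured after the beta-lactamase read. Cells were GeneBLAzer FXR-UAS-bla HEK 293T, compound-treated 16 h at 37C.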

Experiment [20] concerns the target Vitamin D3 receptor (Homo sapiens) (UniProt P11473). Briefly: qHTS assay to identify small molecule antagonists of the vitamin D receptor (VDR) signaling pathway (AID 743223; active = well fitted inhibition curve with a large enough effect in the signal ratio in the repeat runs, not every such curve was filed as active; the % refers to the signal ratio). The procedure, abridged:
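Beta-lactamase reporter read-out: FRET substrate fluorescence after 2 h at room temperature, following 16 h exposure of VDR-bla cells to test compound plus 3 nM (final) 1alpha,25-dihydroxyvitamin D3 agonist at 37C.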

Peroxisome proliferator-activated receptor delta (Homo sapiens), sequence (Q03181 whole entry, looked up): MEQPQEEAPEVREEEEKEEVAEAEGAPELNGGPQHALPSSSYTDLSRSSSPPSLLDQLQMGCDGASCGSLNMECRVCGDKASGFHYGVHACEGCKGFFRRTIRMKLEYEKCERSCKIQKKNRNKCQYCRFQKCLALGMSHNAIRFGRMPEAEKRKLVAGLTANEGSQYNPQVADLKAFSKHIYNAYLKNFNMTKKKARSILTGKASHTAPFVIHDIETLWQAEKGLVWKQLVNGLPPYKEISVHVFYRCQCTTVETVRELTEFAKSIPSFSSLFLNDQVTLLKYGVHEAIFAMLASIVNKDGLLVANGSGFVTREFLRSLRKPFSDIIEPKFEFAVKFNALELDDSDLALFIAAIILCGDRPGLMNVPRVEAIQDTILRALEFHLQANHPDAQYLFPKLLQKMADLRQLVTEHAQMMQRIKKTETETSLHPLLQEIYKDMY
Vitamin D3 receptor (Homo sapiens), sequence (P11473 whole entry, looked up): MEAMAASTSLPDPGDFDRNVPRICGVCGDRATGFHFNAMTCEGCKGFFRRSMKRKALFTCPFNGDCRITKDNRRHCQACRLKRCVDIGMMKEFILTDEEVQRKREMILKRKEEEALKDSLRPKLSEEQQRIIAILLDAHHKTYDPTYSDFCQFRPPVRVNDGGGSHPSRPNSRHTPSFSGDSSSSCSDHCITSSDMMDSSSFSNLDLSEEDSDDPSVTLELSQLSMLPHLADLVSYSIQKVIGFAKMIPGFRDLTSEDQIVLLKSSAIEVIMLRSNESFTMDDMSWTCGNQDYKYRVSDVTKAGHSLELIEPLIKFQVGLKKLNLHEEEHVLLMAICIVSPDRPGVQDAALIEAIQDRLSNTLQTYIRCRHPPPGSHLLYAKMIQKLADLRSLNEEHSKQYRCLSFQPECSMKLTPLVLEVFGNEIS

As to `O=[N+]([O-])c1cc(C(F)(F)F)cc([N+](=O)[O-])c1Cl`, the Potency entry in experiment [1], in [2], in experiment [3], in experiment [4], in experiment [6] and in experiment [7] was “inactive” in each case. Further, the Potency entry in experiment [8], in [9] and in experiment [11] was “inactive” each time. The outcome in [5], in experiment [10] and in experiment [12] was inactive.
As for `N#Cc1cc(I)c(O)c(I)c1`, the Potency result in experiment [1], in experiment [2], in experiment [13], in experiment [8] and in experiment [11] was “inactive” throughout. The molecule was classed as inactive in [5] and in experiment [12].
`N#C/C(N)=C(/N)C#N`: the Potency entry in experiment [1], in [13], in [14], in experiment [4], in [15] and in [16] was “inactive” each time. The Potency entry in experiment [17], in experiment [6], in experiment [7], in experiment [8], in [9] and in experiment [19] was “inactive” throughout. The Potency entry in experiment [11] was “inactive”. Moreover, the result in experiment [5], in experiment [18], in [10] and in experiment [12] was inactive.
On to `C=CC(=O)NCNC(=O)C=C`, for which the Potency result in experiment [13], in experiment [16], in experiment [6] and in [11] was “inactive” each time. Also, the call in experiment [5] and in [12] was inactive.
Turning to `O=C(Nc1ccccc1)Nc1ccnc(Cl)c1`, the molecule was classed as inactive in experiment [5], in experiment [18], in experiment [10] and in experiment [12]. Besides, the Potency entry in experiment [6], in experiment [7], in [19] and in [11] was “inactive” throughout.
In the case of `CC(C)O.CC(C)O.OCCN(CCO)CCO.OCCN(CCO)CCO.[Ti]`, the Potency result in [13], in experiment [4], in [16], in [17], in [6] and in [7] was “inactive” each time. Also, the Potency entry in [19] and in experiment [11] was “inactive” in each case.
As to `Clc1cc(C(Cl)(Cl)Cl)cnc1Cl`, the Potency result in experiment [2], in experiment [13], in experiment [14], in [3], in [4] and in [7] was “inactive” in each case. In addition, the Potency entry in experiment [8], in experiment [9] and in [11] was “inactive” each time. For the same molecule, the Potency was 61.1 µM (active) in experiment [16] and 49 µM (active) in experiment [17]. Also, the call in [10], in experiment [12] and in experiment [20] was inactive.
Regarding `COP(=S)(OC)Oc1ccc([N+](=O)[O-])cc1Cl`, the Potency in experiment [13] is 61.1 µM (active). Further, the Potency entry in experiment [14], in [3], in [4], in experiment [16], in experiment [17] and in experiment [19] was “inactive” in each case. In addition, the Potency result in [11] is “inactive”. The outcome in [5] and in experiment [18] was inactive.
Take `NCCCNCCCN`: the Potency entry in [2], in experiment [13], in experiment [4] and in experiment [16] was “inactive” throughout. Further, the call in experiment [5] and in experiment [12] was inactive. Further, the Potency in experiment [7] is 49.7 µM (active).
Consider `IC(I)=C(I)I`, for which the Potency was 15.4 µM (active) in experiment [1]; 43.3 µM (active) in [13]; 9.77 µM (active) in [4]; 6.11 µM (active) in experiment [16]; 9.77 µM (active) in experiment [6]; 12.3 µM (active) in experiment [7]. The Potency is 15.5 µM (active) in experiment [8] and 12.3 µM (active) in experiment [19].
In the case of `CN1C[C@H](CNC(=O)OCc2ccccc2)C[C@@H]2c3cccc4c3c(cn4C)C[C@H]21`, the Potency in [13] was 29.8 µM (active); in experiment [4] it was 26.6 µM (active); in [7], 13.3 µM (active); in experiment [19], 13.3 µM (active). Further, the Potency result in [3] and in experiment [17] was “inactive” throughout. Moreover, in [5], the molecule was classed as inactive.
Take `Sc1ccccc1Cl`: the Potency entry in [4], in [15], in [16], in experiment [17], in [7] and in experiment [8] was “inactive” throughout. The Potency result in [9], in [19] and in experiment [11] was “inactive” throughout. Also, the result in [5], in [18], in experiment [10], in [12] and in experiment [20] was inactive.
